Laboratory results taken from PubChem BioAssay AID624287 (National Center for Advancing Translational Sciences (NCATS), 2012).
About 420 (0.12%) of roughly 340,000 compounds were called active. Where a call stands in place of a potency, no number is given. Another 10% or so got no clear call; they are omitted. The sample holds actives, similar compounds and a random draw of the others, so the mix is not that of the screen. Unmarked numbers belong to inactive results. Calls follow the shape of the dose curve; as a rule, active = well fitted activation curve with a large enough effect; inconclusive = small, poorly fitted or top-dose-only effect, or another doubt; inactive = no such curve, though single readings can be large or run the other way; cell line not stated here.

Assay: qHTS for Agonist of gsp, the Etiologic Mutation Responsible for Fibrous Dysplasia/McCune-Albright Syndrome: qHTS; also: nearly all actives have a fitted effect of over 60% in size;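 as to activation (cAMP increase): phosphodiesterase inhibitor Ro 20-1724 added with compounds to block cAMP breakdown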
Details: gsp mutant cells, cAMP HTRF, 30 min; series mostly up to 76.9 µM
Text: McCune-Albright syndrome (MAS) is a rare disease caused by somatic mutations in Gsgsp), a widely expressed protein central in signal transduction from G-coupled protein receptors (GPCRs). The disease symptoms are diverse, owing to the fact that the patients are mosaics with varying degrees of tissue involvement. Greater than 90% of the mutations in Gs in MAS occur at the R201 position and are equally divided between R201H and R201C. The R201 residue is central in the intrinsic GTPase activity of Gs and the H and C mutations lead to loss of, or impairment of, the GTPase activity. The intrinsic GTPase activity is necessary to terminate the interaction between Gs and adenylate cyclase, and to terminate the cAMP-mediated signaling of the given GPCR pathway. Thus, these activating mutations lead to ligand-independent activation of GPCR pathways. The tissue phenotype is determined by the role of Gs in the function of a given cell, and excess Gs/cAMP signaling in that cell. For example, pituitary somatotrophs overproduce growth hormone in a growth hormone releasing hormone-independent fashion, and gigantism/acromegaly ensues. Skeletal stem cells in the bone marrow behave as if they are under constant parathyroid hormone stimulation and fail to differentiate into osteoblasts and osteocytes, and proliferate as immature osteogenic cells and lead to the marrow fibrosis of fibrous dysplasia of bone. The goal of this project is to identify molecules with stimulatory activity at gsp mutations that will not only allow for in-depth study of the underlying molecular and cellular pathophysiology, but also serve as compounds from which drugs to treat FD/MAS can be developed NIH Chemical Genomics Center [NCGC] NIH Molecular Libraries Probe Centers Network [MLPCN] MLPCN Grant: IRP-FT-DE-2011-01 Assay Submitter (PI): Michael Collins, NIDCR
1.#Seed 2000 cells/well in 6 ul DMEM 10% FBS, 1% Pen/Strep, 0.5 mg/ml G418 2.#Incubate 16-24 hr at 37C, 5% CO2, 95% humidity 3.#Aspirate leaving 1 ul residual volume 4.#Dispense 5 ul/well DPBS + 1 mM CaCl2, 0.5 mM MgCl2, 0.05% BSA, 0.005% Tween 20 5.#Aspirate leaving 2 ul residual volume 6.#Dispense 23 nl/well compounds in DMSO 7.#Dispense 1 ul/well 300 uM Ro-20174 in DMEM 10% FBS 8.#Incubate 30 min at 37C, 5% CO2, 95% humidity 9.#Dispense 1.5 ul/well HTRF reagent: cAMP-d2 in lysis buffer 10.#Dispense 1.5 ul/well HTRF reagent: anti-cAMP antibody-K in lysis buffer 11.#Incubate 30 min at room temperature 12.#Detect HTRF signal using EnVision plate reader
Potency is read from the fitted curve at half-maximal effect.

Compound	Potency	activation (cAMP increase)
O=C1C(=O)N(CCN2CCOCC2)C(c2cccc(Cl)c2)/C1=C(/O)c1ccc2c(c1)OCO2 (stereo unspecified)	12.6 µM (active)	
O=C(C[C@H]1C[C@H]2c3cc(NS(=O)(=O)c4ccc(F)cc4)ccc3O[C@H]2[C@H](CO)O1)NCc1cc(F)ccc1F	inactive	
Cc1ccc(S(=O)(=O)N2C[C@]3(O)C[C@@H]4C(=O)N(c5ccccc5)C(=O)[C@@H]4C[C@]3(OC(=O)NC3CC3)C2)cc1	inactive	
COc1cccc(-n2cc(C(=O)O)c3ccccc3c2=O)c1	inactive	
Cc1ccc(C=O)c([B-](F)(F)F)c1	inactive	
Cn1c(=O)c2c(ncn2CC(=O)N/N=C/c2cn[nH]c2-c2ccc(F)cc2)n(C)c1=O		54.2% [at 15.4 µM]
COc1cccc(N2C(=O)CN(Cc3ccccc3)C2=S)c1	inactive	
COCOCCn1cc(CN2CCS(=O)(=O)N(Cc3ccc(-c4ccccc4)cc3)C(CC(C)C)C2=O)nn1 (stereo unspecified)	inactive	
CC(C)n1ncc2c(C(=O)N3CCN(Cc4cccs4)CC3)cc(C3CC3)nc21	inactive	
O=Nc1c(O)cc(O)c2ccccc12	inactive	
CC1(C)OC(=O)C2=C(CC(c3ccccc3)OC2CCc2ccccc2)O1 (stereo unspecified)	inactive	
COc1ccc([C@H]2N[C@]3(CCCN(CC4CCCCC4)C3=O)[C@H]3C(=O)N(C)C(=O)[C@@H]23)cc1	inactive	
CC1=C(C(=O)N2CCOCC2)CC(CC(=O)NCC2CCCCC2)C(=O)N1Cc1ccc(F)cc1 (stereo unspecified)	inactive	
O=C1CCC(=O)N1CCC(=O)N(C(=O)NC1CCCCC1)C1CCCCC1	inactive	
c1ccc2c(c1)nnn2-c1ccncc1	inactive	
COc1cc2c(cc1OC)CN(C(C)C(=O)Nc1cccc(S(=O)(=O)N3CCOCC3)c1)CC2 (stereo unspecified)	10 µM (active)	
COc1ccc(C(=O)NC(C)CCc2ccccc2)c(OC)c1 (stereo unspecified)	inactive	
O=S(=O)(c1cccc(C(F)(F)F)c1)N1c2ccccc2-n2cccc2C1c1cccnc1 (stereo unspecified)	inactive	
OCCC1CN(Cc2ccc3nsnc3c2)CCN1C1CCCC1 (stereo unspecified)	inactive	
COc1ccc(S(=O)(=O)N(C)C)cc1NC(=O)COC(=O)c1n[nH]c2ccccc12	inactive	
COCOCCn1cc(CN2CCS(=O)(=O)N(Cc3ccc(-c4ccc(OC)cc4)cc3)C(CC(C)C)C2=O)nn1 (stereo unspecified)	inactive	

Compound	Potency	activation (cAMP increase)
Cc1ccc(Cc2c(-c3ccc(C)cc3)nc3c4ccccc4ccn23)cc1	inactive	
CC(Sc1ccccc1F)C(=O)Nc1cccc(S(=O)(=O)N2CCOCC2)c1 (stereo unspecified)	inactive	
O=Cc1cn(CCOc2ccc(F)cc2)c2ccccc12	inactive	
CC1CN(C(=O)c2cccc(NS(=O)(=O)c3ccc(Br)cc3)c2)CC(C)O1 (stereo unspecified)	inactive	
CN(C)C(CNC(=O)c1cccc(S(=O)(=O)N2CCc3ccccc3C2)c1)c1ccccc1 (stereo unspecified)	inactive	
CCc1ccccc1OCC(=O)Nc1nnc(C2CC2)s1	inactive	
CCOc1ccc(-c2nnc3ccc(SC)nn23)cc1	inactive	
O=C(NCCN1CCOCC1)C1CCN(S(=O)(=O)c2ccccc2)CC1	inactive	
COC(=O)C(C)Sc1ccc2nnc(-c3cccc(F)c3)n2n1 (stereo unspecified)	10 µM (active)	
OCCC1CN(Cc2ccc3nsnc3c2)CCN1C1CCCCC1 (stereo unspecified)	inactive	
CCN1CCN(CCNC(=O)c2ccc3c(c2)NC(=O)/C(=C\c2cccc(Cl)c2)S3)CC1	inactive	
Cc1ccc(S(=O)(=O)N2C[C@H]3n4c(=O)ccc(=O)n4C[C@H](OC(=O)NC4CCCC4)[C@@]3(O)C2)cc1	inactive	
CCCCCCN1C[C@@H](O)[C@H](n2cc(COC(=O)c3ccccc3)nn2)C[C@@H]1c1ccc(Cl)cc1	inactive	
CC(C)c1cc(C(=O)NC2CCCCCC2)c2ccccc2n1	inactive	
C[C@H]1CN([C@@H](C)CO)C(=O)c2cc(-c3ccccc3F)cnc2O[C@H]1CN(C)C(=O)C1CCOCC1	inactive	
O=C(NCCN1CCOCC1)c1ccc2c(c1)N(Cc1cccc(Cl)c1)C(=O)c1ccccc1S2(=O)=O	inactive	
COc1ccc(-c2ccc(CN3C(CC(C)C)C(=O)N(Cc4cn(CC5CCCCC5)nn4)CCS3(=O)=O)cc2)cn1 (stereo unspecified)	inactive	
COc1cccc(OCC(=O)NCCS(=O)(=O)N2CCN(c3ccccc3)CC2)c1	inactive	
COc1cccc(NC(=O)CN(C)C(=O)c2cc(Cl)nc3ccccc23)c1	inactive	
CCOC(=O)c1c(C)[nH]c(C)c1C(=O)COC(=O)/C=C/c1cccc([N+](=O)[O-])c1	inactive	
CC1(C2CC2)NC(=O)N(CC(=O)N2CCN(c3ccccc3F)CC2)C1=O (stereo unspecified)	inactive	

Compound	Potency	activation (cAMP increase)
CC(=NNC(N)=O)C1CC2CCC1CC2 (stereo unspecified)	inactive	
COc1ccc(C(=O)Nc2cccc(NC(=O)c3ccc(OC)cc3OC)n2)c(OC)c1	15.8 µM (active)	
COc1cc2c(cc1OC)C1C(=O)c3cc(OS(C)(=O)=O)c(OC)cc3C1N(C)C2=O (stereo unspecified)	inactive	
O=C(NC(=S)Nc1ccccc1C(=O)O)c1ccc(-c2ccc(Br)cc2)o1	14.1 µM (active)	
O=C(c1ccc(CS(=O)Cc2ccccc2Cl)o1)N1CCN(c2ccccc2)CC1 (stereo unspecified)	inactive	
COc1ccc([C@H]2N[C@]3(CCCN(Cc4ccco4)C3=O)[C@H]3C(=O)N(C)C(=O)[C@@H]23)cc1	inactive	
CCOC(=O)CNC(=O)CSc1ccc2nnc(-c3cccnc3)n2n1		37.7% [at 15.4 µM]
CNC(=O)C1CN(C(=O)c2cccc(S(=O)(=O)N3CCc4ccccc43)c2)c2ccccc2O1 (stereo unspecified)	inactive	
C=CCn1c2ccccc2c2nnc(SCc3[nH]c(=O)[nH]c3C(=O)CCCCC(=O)OCC)nc21	2 µM (active)	
CN(C(=O)COc1nnc(-c2cccs2)c(-c2cccs2)n1)c1ccccc1	inactive	
CCN(CC)C(=O)c1sc2nc(-c3ccccc3)ccc2c1N		-3.88% [at 15.4 µM]
CC(C)N=C1CCCC1C(=S)SSC(=S)C1CCCC1=NC(C)C (stereo unspecified)	inactive	
COCCn1c(SCC(=O)Nc2ccc(F)cc2F)nc2c(c1=O)SCC2	inactive	
CCCCCC(=O)N1C[C@H](O)[C@@H](n2cc(COC(=O)c3ccccc3)nn2)C[C@@H]1c1ccc(C)cc1	inactive	
O=C(c1ncn2c1c(=O)[nH]c1ccccc12)N1CCc2ccccc2C1	inactive	
Cc1ccc([C@H]2N[C@]3(CCCN(CC4CCCCC4)C3=O)[C@H]3C(=O)N(Cc4ccccc4)C(=O)[C@@H]23)cc1	inactive	
COc1ccc(C(=O)NC2=NCCS2)c(OC)c1	inactive	
CSc1ncnc2c1ncn2CCCNCc1ccco1	inactive	
NC(=S)NN=Cc1ccc(OC(=O)COc2cc(Cl)c(Cl)cc2Cl)cn1	inactive	
